From PubChem BioAssay (EPA / NIEHS) come the findings set out here.

The structures appear in SMILES notation. Inconclusive results are not listed. Calls of active or inactive are those of the source. Rule for the calls: active = hit-call score of the fitted dose curve at least 0.9, where 1 is the maximum; inconclusive = response in the unintended direction; inactive = score below 0.9.

human Retinoid X Receptor beta (RXRb), RXRB (gene 6257), sequence (P28702 whole entry, looked up, the tested form may be a part): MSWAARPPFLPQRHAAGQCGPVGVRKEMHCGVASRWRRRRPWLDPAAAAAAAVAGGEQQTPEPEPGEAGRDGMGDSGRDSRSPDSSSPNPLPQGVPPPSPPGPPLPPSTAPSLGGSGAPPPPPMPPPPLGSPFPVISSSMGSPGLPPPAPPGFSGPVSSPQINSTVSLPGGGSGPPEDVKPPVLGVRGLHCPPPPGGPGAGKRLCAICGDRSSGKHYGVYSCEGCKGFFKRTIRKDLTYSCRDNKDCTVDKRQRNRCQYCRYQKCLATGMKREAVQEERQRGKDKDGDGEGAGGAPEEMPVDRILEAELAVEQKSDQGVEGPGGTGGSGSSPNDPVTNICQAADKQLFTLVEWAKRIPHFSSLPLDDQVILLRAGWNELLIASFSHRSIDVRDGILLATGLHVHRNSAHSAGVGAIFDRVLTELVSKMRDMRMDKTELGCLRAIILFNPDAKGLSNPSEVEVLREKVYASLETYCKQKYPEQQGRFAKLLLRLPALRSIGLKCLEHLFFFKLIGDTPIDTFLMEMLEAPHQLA

The target in this assay is human Retinoid X Receptor beta (RXRb), RXRB (gene 6257) (UniProt P28702). Briefly: ATG_RXRb_TRANS: Attagene TRANS-FACTORIAL HepG2 Assay for human Retinoid X Receptor beta (RXRb) (AID 2283013). In short, it runs like this:
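Read-out: reporter mRNA induction via RT-PCR plus capillary electrophoresis fluorescence, analysed as signal increase relative to DMSO. Cells were human HepG2, transiently transfected with GAL4-UAS reporter constructs and chimeric receptor-Gal4 fusions, dosed for 24 h.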
For `CCN(CCO)c1cccc(C)c1`, the outcome was inactive.
For the molecule `C=C(C)[C@H]1CC=C(C)CC1`, the call was inactive.
The same measure, in the same setting: the same measure for `CCCCCc1ccc(Cl)cc1`: “inactive”.
For the molecule `CCCCCC/C=C\CCCCCCCC(=O)O`, the AC50 was 77 µM (active).
For the molecule `C[Si](C)(C)O[Si](O)(O)O`, the molecule was called inactive.
Consider `COc1ccc(-c2coc3cc(O)ccc3c2=O)cc1`, for which the molecule was called inactive.
On to `COC=O`, for which the outcome was inactive.
Turning to `O=C1CCCCCCCCCCC(=O)OCCO1`, the molecule was classed as inactive.
As to `Nc1ccc(Cl)cc1Cl`, the result was inactive.
Still for that read-out and setting: the same measure for `O=C(OCC1CCC2OC2C1)C1CCC2OC2C1` (stereo unspecified): “inactive”.
For the molecule `Cc1ccc(N/N=c2\c(=O)cc/c(=N/Nc3ccc(S(=O)(=O)O)cc3)c2=O)c(C)c1`, the molecule was called inactive.
Take `CC(C)CCCCCOC(=O)CCS`: the outcome was inactive.
For the molecule `CCCCCCCC/C=C\CCCCCCCC(=O)OCCO`, the AC50 is 17.7 µM (active).
For `CCCCCC/C=C/C=O`, the molecule was classed as inactive.
Consider `CC1=CC[C@H](C(C)C)C=C1`, for which the AC50 was 40.2 µM (active).
Take `CC(=O)Oc1ccc(C)cc1`: the molecule was classed as inactive.
In the case of `Cc1cc(O)c(Cl)c(C)c1Cl`, the call was inactive.
For `C[C@]12CCC(=O)C=C1CC[C@@H]1[C@@H]2C(=O)C[C@@]2(C)[C@H]1CC[C@]2(O)C(=O)CO`, the molecule was called inactive.
Turning to `CCCCCCCCCCCCCCCC(=O)OCC`, the molecule was classed as inactive.
On to `C=CCCCCCCCCC(=O)OCCCC`, for which the AC50 is 104 µM (active).
As for `O=CN1CCCCC1`, the molecule was called inactive.
As for `C=C1[C@H]2CC[C@@H]3[C@H]2C(C)(C)CCC[C@]13C`, the call was inactive.
As for `OC1CCCCCCCCCCC1`, the AC50 is 44.6 µM (active).
As for `COC(=O)/C=C\C(=O)O`, the molecule was called inactive.
On to `Cc1cnc(NC(=O)C2=C(O)c3ccccc3S(=O)(=O)N2C)s1`, for which the call was inactive.
Still for that read-out and setting: the same measure for `O=[N+]([O-])C1(Br)COCOC1`: “inactive”.
